PubChem BioAssay
Activity calls are given as the source filed them.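 The calls were made as follows, unless noted: active = normalized viability below 100% at a tested concentration; inactive = the rest.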

Assays:
[1] = P. berghei load reduction in hepatocytes – cell-based, HepG2, luciferase luminescence, HepG2 viability, primary screen (AID 624349; in the data active = parasite load remaining mostly below about 12%, no sharp cut-off; inactive = mostly above about 10%;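 also: 100% = mean of DMSO negative control wells on the same plate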); details: P. berghei liver stage in HepG2, luciferase luminescence, concentration not given here; parasite load remaining: stronger effect = lower value; viability: measured here: HepG2 viability without parasites
[2] = viability loss with induced miR-34 in A549 – imaging, A549 dox-inducible miR-34, nuclei and caspase counts, primary screen (AID 1347080;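 active = compounds whose cell count with miR-34 switched on is under 0.7 times the count with it off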); details: A549 miR-34 inducible, Hoechst nuclei count, 48 h
[3] = MELAS cybrid and Rieske KO viability enhancers – cell-based, MELAS cybrids, Rieske KO mouse fibroblasts, CellTiter-Glo, primary screen (AID 1508586;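 active = mean z-score across replicates of 1.96 or higher in either the MELAS or the Rieske mutant cell line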;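 also: z relative to plate mean and SD of compound and empty wells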); details: low glucose
[4] = target: NAD(+) hydrolase SARM1 (Homo sapiens) (UniProt Q6SZW1); test: blocking NAD cleavage by SARM1 SAM-TIR – cell lysate, NAD-Glo luminescence (AID 1508614;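 active = compound whose remaining NAD level is above about 45 nM, limit read from the data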;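 also: higher remaining NAD means stronger inhibition of SARM1 NADase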); details: SAM-TIR HEK293T lysate NADase, at 1 µM, stronger effect = higher value
Chain of NAD(+) hydrolase SARM1 (Homo sapiens) (Q6SZW1 whole entry, looked up): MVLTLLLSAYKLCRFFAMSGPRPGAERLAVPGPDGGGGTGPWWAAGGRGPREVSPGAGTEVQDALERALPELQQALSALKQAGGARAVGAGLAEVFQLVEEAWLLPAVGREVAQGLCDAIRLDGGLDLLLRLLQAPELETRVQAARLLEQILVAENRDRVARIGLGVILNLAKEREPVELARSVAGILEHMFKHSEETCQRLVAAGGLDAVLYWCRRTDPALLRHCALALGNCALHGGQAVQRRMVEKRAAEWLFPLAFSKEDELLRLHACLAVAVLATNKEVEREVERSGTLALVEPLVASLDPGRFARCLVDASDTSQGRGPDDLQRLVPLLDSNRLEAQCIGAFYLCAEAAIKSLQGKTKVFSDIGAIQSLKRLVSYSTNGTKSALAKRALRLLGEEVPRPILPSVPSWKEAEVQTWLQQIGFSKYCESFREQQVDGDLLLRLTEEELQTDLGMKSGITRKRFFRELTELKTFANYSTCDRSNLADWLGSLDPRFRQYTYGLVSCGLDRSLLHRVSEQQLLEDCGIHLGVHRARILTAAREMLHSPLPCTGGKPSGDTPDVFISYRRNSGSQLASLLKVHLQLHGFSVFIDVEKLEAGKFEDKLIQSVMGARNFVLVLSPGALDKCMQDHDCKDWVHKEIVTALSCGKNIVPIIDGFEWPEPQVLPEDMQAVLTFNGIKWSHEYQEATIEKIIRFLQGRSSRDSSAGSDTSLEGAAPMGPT

[5] = drug combination growth inhibition, ovarian cancer – cell-based, oncology-focused library, rucaparib conditional, profiling panel (AID 1508598); details: patient-derived ovarian cancer cells, CellTiter-Glo viability, 144 h, stronger effect = lower value
[6] = stronger effect = lower value, cell number ratio, induced over uninduced
[7] = measured here: relative caspase fold change +Dox/-Dox
[8] = measured here: total cells with miR-34 induction, stronger effect = lower value
[9] = measured here: total cells without miR-34 induction
[10] = MELAS cybrid survival, CellTiter-Glo 48 h, stronger effect = higher value
[11] = Rieske KO mouse fibroblast survival, CellTiter-Glo 72 h

CC1(C)S[C@@H]2[C@H](NC(=O)[C@H](NC(=O)N3CCNC3=O)c3ccccc3)C(=O)N2[C@H]1C(=O)O
1.11: fold change [2, 7]
inactive: parasite load remaining [1] 109% | fold change [2, 6] 0.917 | z-score [3, 10] 0.409 | remaining NAD [4] 10 nM
9220: cell count [2, 8]
-0.381: z-score [3, 11]
10100: cell count [2, 9]
98.7%: viability [1]

Cc1ccc(NC(=O)c2ccc(CN3CCN(C)CC3)cc2)cc1Nc1nc(-c2cccnc2)cs1
1.16: fold change [2, 7]
6420: cell count [2, 9]
active: viability ([5]; at 0.000305 µM, OCI-P5x cells, without rucaparib) 93.4% | viability ([5]; at 0.00122 µM, OCI-P5x cells, without rucaparib) 96.2% | viability ([5]; at 0.00488 µM, OCI-P5x cells, without rucaparib) 92.7% | viability ([5]; at 0.0195 µM, OCI-P5x cells, with rucaparib 20 µM, 100% = cells with rucaparib alone) 99.3% | viability ([5]; at 0.0195 µM, OCI-P5x cells, without rucaparib) 85.4% | viability ([5]; at 0.0781 µM, OCI-P5x cells, with rucaparib 20 µM, 100% = cells with rucaparib alone) 97% | viability ([5]; at 0.0781 µM, OCI-P5x cells, without rucaparib) 92.9% | viability ([5]; at 0.313 µM, OCI-P5x cells, without rucaparib) 84.1% | viability ([5]; at 1.25 µM, OCI-P5x cells, with rucaparib 20 µM, 100% = cells with rucaparib alone) 91.9% | viability ([5]; at 1.25 µM, OCI-P5x cells, without rucaparib) 87.9% | viability ([5]; at 5 µM, OCI-P5x cells, with rucaparib 20 µM, 100% = cells with rucaparib alone) 84.2% | viability ([5]; at 5 µM, OCI-P5x cells, without rucaparib) 82%
0.938: z-score [3, 11]
inactive: fold change [2, 6] 0.856 | z-score [3, 10] -0.618 | viability ([5]; at 0.000305 µM, OCI-C5x cells, with rucaparib 10 µM, 100% = cells with rucaparib alone) 103% | viability ([5]; at 0.000305 µM, OCI-C5x cells, without rucaparib) 124% | viability ([5]; at 0.000305 µM, OCI-P5x cells, with rucaparib 20 µM, 100% = cells with rucaparib alone) 105% | viability ([5]; at 0.00122 µM, OCI-C5x cells, with rucaparib 10 µM, 100% = cells with rucaparib alone) 105% | viability ([5]; at 0.00122 µM, OCI-C5x cells, without rucaparib) 120% | viability ([5]; at 0.00122 µM, OCI-P5x cells, with rucaparib 20 µM, 100% = cells with rucaparib alone) 109% | viability ([5]; at 0.00488 µM, OCI-C5x cells, with rucaparib 10 µM, 100% = cells with rucaparib alone) 112% | viability ([5]; at 0.00488 µM, OCI-C5x cells, without rucaparib) 129% | viability ([5]; at 0.00488 µM, OCI-P5x cells, with rucaparib 20 µM, 100% = cells with rucaparib alone) 102% | viability ([5]; at 0.0195 µM, OCI-C5x cells, with rucaparib 10 µM, 100% = cells with rucaparib alone) 109% | viability ([5]; at 0.0195 µM, OCI-C5x cells, without rucaparib) 124% | viability ([5]; at 0.0781 µM, OCI-C5x cells, with rucaparib 10 µM, 100% = cells with rucaparib alone) 100% | viability ([5]; at 0.0781 µM, OCI-C5x cells, without rucaparib) 123% | viability ([5]; at 0.313 µM, OCI-C5x cells, with rucaparib 10 µM, 100% = cells with rucaparib alone) 113% | viability ([5]; at 0.313 µM, OCI-C5x cells, without rucaparib) 124% | viability ([5]; at 0.313 µM, OCI-P5x cells, with rucaparib 20 µM, 100% = cells with rucaparib alone) 102% | viability ([5]; at 1.25 µM, OCI-C5x cells, with rucaparib 10 µM, 100% = cells with rucaparib alone) 106% | viability ([5]; at 1.25 µM, OCI-C5x cells, without rucaparib) 130% | viability ([5]; at 5 µM, OCI-C5x cells, with rucaparib 10 µM, 100% = cells with rucaparib alone) 129% | viability ([5]; at 5 µM, OCI-C5x cells, without rucaparib) 138%
5500: cell count [2, 8]
